55 compounds from PubChem BioAssay AID1851 (National Center for Advancing Translational Sciences (NCATS), 2009) can be followed below.

One may read the AC50 as the midpoint of the concentration-response curve, whichever way the signal moves.

In all, about 16,000 compounds went through this assay and about 4,000 (25%) were called active. Roughly 26% stayed inconclusive and do not appear here. Only a sample is shown. Values without a mark were called inactive. The call rests on the fitted dose curve; in most records, active means well fitted curve in the direction sought with a large enough effect; inconclusive means small, poorly fitted or top-dose-only effect, or effect the other way; inactive means no such curve, though single readings can be large or run the other way.
On the % scale 0 is the no-effect control and ±100 the full control effect.

The assay deals with Cytochrome P450 2C9 (Homo sapiens) (UniProt P11712). The assay is described as follows: Cytochrome panel assay with activity outcomes. The conditions noted are these: recombinant CYP, pro-luciferin dealkylation, luminescence, p450-cyp2c9; series mostly up to 57.1 µM; activity, negative = inhibition: at the top concentration.
Cytochrome P450 2C9 (Homo sapiens), sequence (P11712 whole entry, looked up): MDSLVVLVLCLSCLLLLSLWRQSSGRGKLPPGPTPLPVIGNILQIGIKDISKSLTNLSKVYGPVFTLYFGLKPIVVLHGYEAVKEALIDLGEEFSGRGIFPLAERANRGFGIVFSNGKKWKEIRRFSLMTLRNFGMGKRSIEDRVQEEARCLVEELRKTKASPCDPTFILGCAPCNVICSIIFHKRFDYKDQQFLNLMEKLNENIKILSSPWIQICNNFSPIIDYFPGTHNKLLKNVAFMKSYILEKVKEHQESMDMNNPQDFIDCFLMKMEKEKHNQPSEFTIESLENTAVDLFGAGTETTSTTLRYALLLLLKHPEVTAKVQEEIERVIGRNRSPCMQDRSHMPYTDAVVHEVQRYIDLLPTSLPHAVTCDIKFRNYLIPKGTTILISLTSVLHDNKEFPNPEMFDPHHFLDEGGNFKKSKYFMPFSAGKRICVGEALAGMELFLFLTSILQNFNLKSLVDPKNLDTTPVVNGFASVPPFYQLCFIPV
As for `NS(=O)(=O)C[C-]1C=C[CH]([Sb-]([Cl])([Cl])([Cl])([Cl])[Cl])C=C1.c1ccncc1` (stereo not given), the activity, negative = inhibition was 2.33% [at 11.4 µM].
For `CCSCC[C@H](N)C(=O)O`, the activity, negative = inhibition is -1.99% [at 11.4 µM].
As to `CC1=NN(c2ccccc2)C(=O)[C@@H]1N=Nc1ccc([As](=O)(O)O)c(O)c1`, the AC50 is 3.16 µM (active).
`N[C@H](Cc1ccc2oc3cc(=O)c4ccccc4c-3nc2c1)C(=O)O`: the “activity, negative = inhibition” value is -13.7% [at 11.4 µM].
For the compound `CC(C)(C)NC[C@H](O)c1ccccc1Cl`, the “activity, negative = inhibition” value was 11.1%.
For the compound `CN1Cc2c(ccc3c2OCO3)[C@@H]2[C@@H](O)Cc3cc4c(cc3[C@@H]21)OCO4`, the “activity, negative = inhibition” value is 5.43% [at 25.6 µM].
On to `COCCCN1CCN(c2nnc3n2-c2sc(Br)cc2C(c2ccccc2Cl)=NC3)CC1`, for which the AC50 was 12.6 µM (active).
As for `[N-]=[N+]=CC(=O)CC[C@H](N)C(=O)O`, the activity, negative = inhibition is 26.7% [at 11.4 µM].
With `Cc1c2cc[n+](CCN3CCCCC3)cc2c(C)c2c1[nH]c1ccc(O)cc12`, the activity, negative = inhibition is 17.8% [at 11.4 µM].
For `CC(C)[C@@H]1CN[C@H](C(=O)O)[C@@H]1CC(=O)O`, the “activity, negative = inhibition” value is -12.5%.
As to `CC[C@@H]1CN2CCc3cc(OC)c(OC)cc3[C@H]2C[C@@H]1C[C@H]1NCCc2cc(OC)c(OC)cc21`, the “activity, negative = inhibition” value was 17.8% [at 25.6 µM].
Turning to `CC(C)N[C@@H](C)Cc1ccc(I)cc1`, the activity, negative = inhibition entry is “inactive”.
For `COC1=CC(=O)O[C@@H](/C=C\c2ccccc2)C1`, the “activity, negative = inhibition” value is -17.6% [at 25.6 µM].
Take `C=C(CC1(CNP(=O)(c2ccccc2)c2ccccc2)CC1)c1ccccc1`: the concentration at half-maximal activity (AC50) was 10 µM (active).
As to `CC[C@H](CO)NC(=O)[C@@H]1C=C2c3cccc4c3c(cn4C)C[C@@H]2N(C)C1`, the activity, negative = inhibition entry is “inactive”.
On to `CN1CCC(c2c[nH]c3ccc(O)cc23)CC1`, for which the “activity, negative = inhibition” value is -23.6%.
Take `C[C@H](c1ccccc1)N1CCN([C@@H](C)c2ccccc2)CC1`: the activity, negative = inhibition was 5.45% [at 11.4 µM].
Still for that read-out and setting: then `C=C1C(O)(c2ccccc2)C2CC[N+]1(C)CC2` (stereo not given), with “inactive”.
Take `CN1C(=O)c2ccccc2Sc2ccc(C(=O)N3CCC4(CC3)OCCO4)cc21`: the AC50 was 8.91 µM (active).
In the case of `NC(N)=Nc1ccc2[nH]c3c(c2c1)C[C@]1(O)[C@@H]2Cc4ccc(O)c5c4[C@]1(CCN2CC1CC1)[C@H]3O5`, the “activity, negative = inhibition” value was -13.2%.
Turning to `NCCc1c[nH]c2ccccc12`, the “activity, negative = inhibition” value is 15.6%.
As for `COc1ccc2c(c1)[C@]13CCCC[C@@H]1[C@H](C2)N(C)CC3`, the “activity, negative = inhibition” value was 18.1%.
With `CCCCn1c(N)c(C(=O)NCc2cccs2)c2nc3ccccc3nc21`, the concentration at half-maximal activity (AC50) was 14.1 µM (active).
Regarding `COc1ccc2[nH]c3c(c2c1)CCN=C3C`, the activity, negative = inhibition was -24.9% [at 25.6 µM].
Same read-out and setting: then `CC(C)C(=O)N1C2CCC1CC(O)(c1ccc(F)cc1)C2` (stereo not given), with -8.36%; and `Nc1ccc(S(=O)(=O)c2ccc(NCN3C(=O)NC(=O)C(=O)C3=O)cc2)cc1`, with 7.48% [at 11.4 µM].
Regarding `COc1ccc(C(=O)O[C@H]2CC[C@@]3(C)[C@H]4CC[C@H]5[C@]3(C[C@]3(O)[C@H]6CN7C[C@H](C)CC[C@H]7[C@](C)(O)[C@]6(O)[C@H](O)C[C@]53O)O[C@]24O)cc1OC`, the activity, negative = inhibition was -11.3% [at 11.4 µM].
On the same count and under the same terms, under `CN1CC[C@@]23c4ccccc4N[C@H]1[C@]21CCN(C)[C@@H]3Nc2ccccc21` stands 19.2% [at 25.6 µM]; under `C[C@@]12CC[C@@H]3[C@H](CCC4=CC(=O)CC[C@]43C)[C@@H]1CC[C@@H]2C(=O)COS(=O)(=O)c1ccc(Br)cc1`, -18.3% [at 11.4 µM].
As for `CCN(CC)CCO[C@H]1CC[C@@]2(C)C(=CC[C@@H]3[C@H]2CC[C@]2(C)C(=O)CC[C@H]32)C1`, the “activity, negative = inhibition” value is -1.59%.
As to `O=c1[nH]c(=O)n(CCc2ccc(F)cc2)c(O)c1C=NCCCN1CCOCC1`, the “activity, negative = inhibition” value was -43.7%.
In the case of `Ic1cncc(OC[C@@H]2CCN2)c1`, the AC50 is 31.6 µM (active).
For the compound `COC(=O)C1(C)C=C2C(=C(C)C(=O)C2C)CN1` (stereo not given), the activity, negative = inhibition result was “inactive”.
Same read-out and setting: then `CC[C@]1([C@H]2O[C@@H]([C@@H]3O[C@](O)(CO)[C@@H](C)C[C@H]3C)C[C@H]2C)CC[C@@H]([C@]2(C)CC[C@@]3(C[C@@H](O)[C@@H](C)[C@@H]([C@H](C)[C@H](OC)[C@H](C)C(=O)O)O3)O2)O1`, with 2.5% [at 25.6 µM].
`Cc1cc(C)c(-n2c(O)c(C=NCCN3CCOCC3)c(=O)[nH]c2=O)c(C)c1`: the “activity, negative = inhibition” value was 49.6%.
Regarding `Nc1ccc(CCN2CCN(c3cccc(C(F)(F)F)c3)CC2)cc1`, the “activity, negative = inhibition” value was -7.19%.
With `CN1CC[C@@]2(CCCN(C(=O)c3ccco3)C2)C1`, the “activity, negative = inhibition” value was 5.65%.
Turning to `N=C(N)c1ccc(-c2ccc(-c3ccc(C(=N)N)cc3)o2)cc1`, the “activity, negative = inhibition” value is 19.5% [at 11.4 µM].
`CC(C)CCC[C@@H](C)[C@@H]1CC[C@@H]2[C@H]3CC[C@H]4C[C@@H](N)CC[C@@]4(C)[C@@H]3CC[C@]21C`: the “activity, negative = inhibition” value is 4.77% [at 11.4 µM].
Consider `COc1cc(C=C(C#N)C#N)cc(O)c1O`, for which the AC50 is 2.51 µM (active).
Turning to `C=C1C/C(=C\C)C(=O)O[C@@H]2CCN3CC=C(COC(=O)[C@@]1(C)O)[C@H]23`, the “activity, negative = inhibition” value is 4.43% [at 25.6 µM].
In the case of `COc1cc(CNC(=O)CCCC/C=C\C(C)C)ccc1O`, the AC50 is 1.26 µM (active).
Consider `O=C(O)[C@@H]1C[C@H]1[C@@H](NP(=O)(c1ccccc1)c1ccccc1)c1ccccc1`, for which the “activity, negative = inhibition” value was 4.05%.
Take `O=C(OC1CCN(CCCl)CC1)C(c1ccccc1)c1ccccc1`: the “activity, negative = inhibition” value was -0.507%.
On to `C=CCO[C@@H](Cn1ccnc1)c1ccc(Cl)cc1Cl`, for which the AC50 is 0.1 µM (active).
With `c1cc2cc(c1)C[n+]1ccc(c3ccccc31)NCc1ccc(cc1)CNc1cc[n+](c3ccccc13)C2`, the half-maximal activity concentration (AC50) is 2.51 µM (active).
For the compound `NC(N)=NCCN=C(N)N`, the “activity, negative = inhibition” value is 3.96% [at 11.4 µM].
In the case of `O=C(O)c1cc[c]([Hg][S]c2ncnc3nc[nH]c23)cc1`, the concentration at half-maximal activity (AC50) was 1.26 µM (active).
For `NS(=O)(=O)c1ccc(-c2ccc([As](=O)(O)O)cc2)cc1`, the activity, negative = inhibition is 14.8% [at 11.4 µM].
For `C/C(O)=C(/C#N)C(=O)Nc1cc(Br)ccc1Br`, the “activity, negative = inhibition” value is 15.6%.
Consider `CN(C)CC/C=C1\c2ccccc2Sc2ccc(Cl)cc21`, for which the activity, negative = inhibition was 7.34% [at 11.4 µM].
`COc1ccccc1N1CCNCC1`: the “activity, negative = inhibition” value was 2.31%.
As for `C[C@H]1CC[C@@]2(NC1)O[C@@H]1C[C@@H]3[C@@H]4CC=C5C[C@@H](O)CC[C@]5(C)[C@@H]4CC[C@]3(C)[C@H]1[C@@H]2C`, the “activity, negative = inhibition” value was -1.5% [at 11.4 µM].
As to `C=CCN1C(=O)c2ccccc2Sc2ccc(C(=O)N3CCC4(CC3)OCCO4)cc21`, the AC50 was 1.26 µM (active).
Regarding `C[C@H](CCC(=O)O)[C@H]1CC[C@]2(C)[C@@H]3C(=O)C[C@H]4C(C)(C)[C@@H](O)CC[C@]4(C)[C@H]3C(=O)C[C@@]12C`, the “activity, negative = inhibition” value was -0.996% [at 11.4 µM].
